Outcome and AC50 data for 15 compounds are collected here from PubChem BioAssay (EPA / NIEHS).

Structures are written as SMILES. Inconclusive results are not listed. Active and inactive are the calls of the source. Rule for the calls: active = hit-call score of the fitted dose curve at least 0.9, where 1 is the maximum; inconclusive = response in the unintended direction; inactive = score below 0.9.

What is called AC50 is the midpoint of the concentration-response curve, whichever way the signal moves.

The nature of the first assay: TAMU_PeakParms_SingleDonor1434_Asystole: Texas A&M University (TAMU) 1.5-hr Human Induced Pluripotent Stem Cell (iPSC)-derived Cardiomyocytes Calcium (Ca+2) Flux Assay for Cardiotoxicity: Asystole (quiescence of beating) (AID 2284328). The method, boiled down: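 Donor 1434 iPSC-cardiomyocytes exposed 90 min at 37C, 5% CO2, to 0.2, 1, 10 and 100 uM in 0.5% DMSO. Ca2+ dye fluorescence gave average peak frequency; POD is EC95, a 95% beat-rate drop versus controls.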
Consider `O=P(Oc1ccccc1)(Oc1ccccc1)Oc1ccccc1`, for which the result was inactive.

Regarding `CCC1(c2ccccc2)C(=O)N=C(O)NC1=O` (stereo unspecified), the outcome was inactive.

As for `CC(C)(C)c1ccccc1OP(=O)(Oc1ccccc1)Oc1ccccc1`, the result was inactive.

As for `CCCCC(CC)COP(=O)(Oc1ccccc1)Oc1ccccc1` (stereo unspecified), the outcome was inactive.

Another assay in a line: IUF_NPC1_cytotoxicity_72hr: Cytotoxicity Assessment at 72 hours in the Leibniz Research Institute for Environmental Medicine (IUF) Neural Progenitor Cell Proliferation Assay (NPC1) (AID 2284332).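 Note: rising LDH signal means more cytotoxicity.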 The method, boiled down:
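Readout is fluorescence from LDH-dependent resazurin conversion, sampled from culture medium after compound contact lasting 72 h. Each well holds one 0.25-0.35 mm human progenitor sphere kept at 37C, 5% CO2 with EGF and FGF.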
For `O=P(Oc1ccccc1)(Oc1ccccc1)Oc1ccccc1`, the outcome was inactive.

As to `O=S1(=O)OCC2C(CO1)C1(Cl)C(Cl)=C(Cl)C2(Cl)C1(Cl)Cl` (stereo unspecified), the outcome was inactive.

As to `CCOP(=S)(OCC)SCSCC`, the call was inactive.

For `O=C(O)C(F)(OC(F)(F)C(F)(F)C(F)(F)F)C(F)(F)F` (stereo unspecified), the compound was called inactive.

For the compound `CCCCOCCOP(=O)(OCCOCCCC)OCCOCCCC`, the outcome was inactive.

As for `CCOc1ccc(C(C)(C)COCc2cccc(Oc3ccccc3)c2)cc1`, the result was inactive.

For `CC(C)(C)c1ccccc1OP(=O)(Oc1ccccc1)Oc1ccccc1`, the compound was classed as inactive.

As to `CO/N=C(/C(=O)OC)c1ccccc1COc1ccccc1C`, the result was inactive.

The next assay can be described thus: CCTE_Mundy_HCI_iCellGluta_NOG_NeuronCount: CCTE's Neurite Outgrowth Assay in iCellGluta cells for Neuron Count, Mundy Lab (AID 2284340).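 Note: cells fixed about 48 h after compound addition.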 The procedure:
CCTE_Mundy_HCI_iCellGluta_NOG is a multiplexed, cell-based-readout assay that uses iCell GlutaNeurons from FUJIFILM Cellular Dynamics, Inc. (FCDI), human glutamatergic enriched neurons derived from induced pluripotent stem (iPS) cells, with measurements taken at 50.33 hours after chemical dosing in a microplate: 96-well plate.CCTE_Mundy_HCI_iCellGluta_NOG_NeuronCount is one of four components of the CCTE_Mundy_HCI_iCellGluta_NOG assay. It measures cell viability related to number of neurons using High Content Imaging of fluorescently labelled markers.Data from the assay component CCTE_Mundy_HCI_iCellGluta_NOG_NeuronCount was analyzed at the endpoint CCTE_Mundy_HCI_iCellGluta_NOG_NeuronCount in the positive analysis fitting direction relative to DMSO as the negative control and baseline of activity. Using a type of viability reporter, loss-of-signal activity can be used to understand developmental effects.
Exposure starts 2 hours post-plating by adding 10 ul of the working solution to 90 ul of media in the wells for a 1/10 dilution. Forty-eight hours after chemical treatment cells are fixed by direct addition of 100 ul of warm (37C) Dulbecco's phosphate buffered saline (DPBS) fixative solution containing 8% paraformaldehyde, 8% sucrose, and 0.1% of 3 mg/ml Hoechst 33342 into each well. Primary antibodies are prepared by dilution in Immunocytochemical Staining Buffer (ISB), 10X Dulbecco's PBS, 0.1% Saponin, 5% Bovine Serum Albumin, 0.5% NaN3 (Sodium Azide) and betaIII-tubulin (rabbit anti-betaIII-tubulin, 1:800) followed by Alexa Fluor-488 secondary (1:500) to label neuronal cell bodies and neurites. A Cellomics ArrayScan VTi HCS Reader is used for automated image acquisition and analysis of neurite outgrowth.
`CCOP(=S)(OCC)SCSCC`: the compound was classed as inactive.

Consider `FC(F)(F)C(F)(C(F)(F)F)C(F)(F)C(F)(F)CC1CO1` (stereo unspecified), for which the compound was classed as inactive.

For the compound `O=C(O)C(F)(OC(F)(F)C(F)(F)C(F)(F)F)C(F)(F)F` (stereo unspecified), the call was inactive.

`OCC(F)(F)OC(F)(F)C(F)(F)OC(F)(F)C(F)(F)OC(F)(F)F`: the compound was called inactive.

As for `O=C(O)C=CC(F)(C(F)(F)F)C(F)(F)F`, the result was inactive.

Consider `CCOc1ccc(C(C)(C)COCc2cccc(Oc3ccccc3)c2)cc1`, for which the result was inactive.

For `O=C(O)C(F)(F)OC(F)(F)C(F)(F)OC(F)(F)C(=O)O`, the outcome was inactive.

Turning to `CO/N=C(/C(=O)OC)c1ccccc1COc1ccccc1C`, the concentration at half-maximal activity (AC50) was 31.4 µM (active).

Regarding `O=C(O)C(F)(F)OC(F)(F)C(F)(F)OC(F)(F)F`, the result was inactive.
